Assay outcomes: PubChem BioAssay, National Center for Advancing Translational Sciences (NCATS)
Rows were chosen to be rich in hits. Some 2.2% of all compounds tested hit in one or more screens of this group.
aSyn rescue = qHTS of alpha-syn Inhibitors | Yeast expressing alpha-synuclein, growth rescue, BacTiter-Glo, 24 h | Potency, µM (top dose mostly 46.1 µM), actives largely listed as activators | 370,000 compounds, 0.14% hits; note: nearly all actives have a fitted effect of over 65% in size
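Galactose-induced alpha-syn yeast (OD600=0.02, raffinose-pregrown) + pinned cpd, 24 hr, 30 deg C; growth by BacTiter-Glo luminescence. Growth restoration scores as activation.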
FUS yeast rescue = qHTS for Suppressors of FUS Proteinopathy: Primary screen using FUS-linked yeast assay; S. cerevisiae FUS-expressing, growth rescue, OD600, 24 h; Potency, µM (highest dose often 76.6 µM), most hits filed as activators; 390,000 compounds, 0.24% hits; AID 1347120, 2019; note: nearly all actives have a fitted effect of over 55% in size
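Steps: raffinose overnight preculture; dilution to OD 0.005 in 2% galactose minimal medium; compound addition (concentration series); 24hr at 30C, 99% humidity; absorbance read at 600 nm.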
ERG-DNA inh = qHTS for Small Molecule Inhibitors of the ERG Ets/DNA interaction; fluorescence polarization, His-ERG Ets domain / labelled DNA; Potency, µM (doses to about 76.9 µM), hits mostly inhibitors; 370,000 compounds, 0.028% hits; AID 624246, 2012; active = well fitted inhibition curve with a large enough effect in the polarisation, with a control signal flat; inconclusive = small, poorly fitted or top-dose-only effect, or effect the other way, or a change in a side signal; inactive = no such curve, though single readings can be large or run the other way; the % refers to the polarisation;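 note: polarization taken with two DNA probes labelled with fluorescein and Texas red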
Target sequence (P11308 whole entry, looked up, the tested form may be a part): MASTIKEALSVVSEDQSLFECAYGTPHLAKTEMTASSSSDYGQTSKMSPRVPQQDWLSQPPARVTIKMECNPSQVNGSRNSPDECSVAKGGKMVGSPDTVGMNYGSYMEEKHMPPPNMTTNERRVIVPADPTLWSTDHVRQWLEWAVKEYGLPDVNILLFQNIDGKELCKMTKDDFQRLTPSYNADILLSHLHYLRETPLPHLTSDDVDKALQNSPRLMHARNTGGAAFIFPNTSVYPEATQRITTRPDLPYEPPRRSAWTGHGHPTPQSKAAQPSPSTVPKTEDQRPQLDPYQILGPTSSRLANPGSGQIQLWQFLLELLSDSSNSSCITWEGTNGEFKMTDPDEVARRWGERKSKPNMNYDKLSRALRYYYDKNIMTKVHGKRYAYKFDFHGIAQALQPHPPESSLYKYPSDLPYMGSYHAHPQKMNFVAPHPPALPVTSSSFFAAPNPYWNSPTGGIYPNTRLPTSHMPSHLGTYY
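His-tagged ERG Ets domain (1 uM in the protein solution; 300mM KCl, 50mM Tris-HCl, 1mM EDTA, 1mM DTT, pH 7.5) received compound, then a probe mix of 5 nM fluorescein-DNA and 100nM Texas-615-DNA. Fluorescence polarization was read for both dyes.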
TDP43 rescue = qHTS of TDP-43 Inhibitors; TDP-43 expressing yeast growth rescue, BacTiter-Glo, 24 h; 410,000 compounds, 1.8% hits; Potency, µM (highest dose often 46.1 µM), most hits filed as activators; note: nearly all actives have a fitted effect of over 50% in size
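Yeast cells expressing TDP-43 under galactose induction are exposed to compounds for 24 hr at 30 deg C. BacTiter-Glo luminescence measures growth, so protective compounds score as activators.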
Mito fusion yeast = qHTS Assay for Small Molecule Inhibitors of Mitochondrial Division or Activators of Mitochondrial Fusion | S. cerevisiae fusion-defective mutant growth rescue, CellTiterGlo 48 h | Potency, µM (highest dose often 46.1 µM), most hits filed as activators | 320,000 compounds, 0.23% hits; note: nearly all actives have a fitted effect of over 45% in size
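Read-out: ATP-based luminescence (CellTiterGlo, 10 min ambient) reporting growth of fusion-defective ts yeast after 48 hours at 37C on glycerol/ethanol YPEG medium in the presence of compound.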
Abeta rescue = qHTS for compounds that reverse cellular toxicity of Amyloid beta (A-beta) peptide in yeast: Primary Screen; yeast expressing A-beta42, growth rescue, OD600, 48 h; response scale: 0% DMSO, 100% iron-clioquinol control; Potency, µM (top dose mostly 46.1 µM), most hits filed as activators; 410,000 compounds, 0.063% hits; AID 1347071, 2019; note: nearly all actives have a fitted effect of over 55% in size
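Yeast A-beta toxicity model in growth medium with pinned compounds, 48 h at 30 C; growth read as absorbance at 600 nm. Normalized to FeCl3/clioquinol equimolar mix (positive) and DMSO (negative).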
Hits are given with their value; n = inactive; u = inconclusive; x = not tested or not shown; ! = not active in a repeat; [ ] = dose if it differs, or a comment. Unless noted, calls come from the whole dose curve; as a rule, active = well fitted curve in the direction sought with a large enough effect; inconclusive = small, poorly fitted or top-dose-only effect, or another doubt; inactive = no such curve, though single readings can be large; an effect the other way counts as inactive or inconclusive.

SMILES	aSyn rescue	FUS yeast rescue	ERG-DNA inh	TDP43 rescue	Mito fusion yeast	Abeta rescue
CC1=C(C(=O)Nc2cc(Cl)ccc2C)C(c2sccc2C)n2ncnc2N1 (configuration not stated)	n	n	n	n	x	n
Cc1ccc(CNC(=O)c2cccc(-n3cnc4cccnc43)c2)cc1	x	n	n	u	x	n
CCNC(=S)NNC(=O)c1cnccn1	x	n	x	x	x	x
Cc1cc2c(cc1NS(=O)(=O)c1cccc(C#N)c1)n(C)c(=O)c(=O)n2C	x	n	n	n	x	n
C[C@@H]1CN([C@@H](C)CO)C(=O)c2cc(C#CC(C)(C)O)cnc2O[C@@H]1CN(C)C(=O)c1ccccc1F	n	n	x	n	x	n
CCOC(=O)[C@@H]1[C@H]2COc3cc(OC)ccc3[C@@H]2N2C(=O)N(c3ccc(Cl)cc3)C(=O)[C@]12C	n	28.2µM	n	n	x	n
CN(C)c1cc(-c2ccc(Br)cc2)oc(=O)c1Cl	n	n	n	7.9µM	n	n
Cc1cc(C)nc(N(C#N)Cc2cccc(Cl)c2)n1	n	n	n	u	n	n
C=CCC[C@@H](Cc1ccc(F)cc1)C(=O)OC[C@H]1CCCN1C(=O)[C@@H](CC=C)CC(=O)N[C@H](CO)Cc1ccccc1	n	u	n	n	x	n
O=C(CCl)N(Cc1ccccc1)c1ccccc1	n	n	n	20µM	n	n
c1ccc2c(c1)OCCOCCOc1ccccc1OCCOCCO2	n	n	n	11.2µM	u	n
O=C(NCc1ccccc1F)c1cccs1	n	n	n	n	n	n
COc1ccc(OC)c(NC(=O)CCc2c(C)nc3c(-c4ccccc4)c(C)nn3c2C)c1	x	u	n	20µM	x	n
COC(=O)[C@]12C[C@H](CC(=O)N3CCN(C(=O)c4ccco4)CC3)C(=O)N(Cc3cccc4ccccc34)C1=C[C@H](C1CCCC1)O[C@@H]2C	x	16µM	x	x	x	x
COCCCNC(=O)/C=C/c1cccc(Cl)c1	n	n	n	n	n	n
COc1ccc(-c2nnc(-c3cccnc3)o2)cc1	n	n	n	22.4µM	n	n
O=c1[nH]n(-c2ccccc2)c(=O)cc1Cl	n	n	n	n	x	n
CC(C)c1ccc(NC(=O)COC(=O)[C@@H]2CCCN2C(=O)c2cccs2)cc1	n	u	n	35µM	x	n
Cc1ccccc1-c1nnc(C2CCN(S(=O)(=O)c3ccc(Cl)cc3)CC2)o1	x	n	n	n[9.22 µM]	x	n
Oc1ccc(C=NN=C2c3ccccc3-c3ccccc32)c(O)c1	n	x	n	11µM	x	n
O=C(COc1ccc2c3c(c(=O)oc2c1)CCC3)N1CCN(c2ccc(F)cc2)CC1	n	n	n	32µM	u	n
CC(C)c1nc2scc(-c3ccc(Cl)cc3)c2c(=O)n1N	n	n	n	14.1µM	n	n
Cc1cc(C)cc(C(=O)NCC(=O)N2CCN(c3cccc(Cl)c3)CC2)c1	n	n	n	13µM	n	n
c1ccc2c(-c3csc(-c4ccncc4)n3)c[nH]c2c1	n	n	n	3.98µM	n	n
O=C1C=C(c2ccccc2)CC(c2ccc(F)cc2)C1 (configuration not stated)	n	n	n	u	x	n
SMILES	aSyn rescue	FUS yeast rescue	ERG-DNA inh	TDP43 rescue	Mito fusion yeast	Abeta rescue
Clc1ccc(-c2nc3ccc(Cl)cn3c2Cc2ccccc2)cc1	n	n	x	20µM	x	n
COc1ccc(CNC(=O)c2cc(C3CC3)nc3c2cnn3C(C)C)cc1OC	n	n	n	n	n	n
Cc1ccc(C(=O)Cn2nnc(-c3cccs3)n2)cc1	n	n	n	n	n	n
Cc1ccc(Cn2c(-c3ccccc3)nc3ccccc32)cc1	x	n	n	25.1µM	x	n
CC(=O)N1CCN(C(=O)c2ccc(-n3c(C)ccc3C)cc2)CC1	n	x	n	n	n	n
CCOC(=O)Cn1c(S(=O)(=O)Cc2ccc(Cl)cc2)nc(-c2ccccc2)c1-c1ccccc1	n	n	n	n	n	n
CC(c1ccccc1)N1CCn2c(nc3cc(NC(=O)c4cccs4)ccc32)C1 (configuration not stated)	n	n	x	n	n	n
Cc1ccc(S(=O)(=O)Nc2ccc3c(c2)C(=O)N([C@H](C)CO)C[C@H](C)[C@@H](CN(C)C(=O)NC2CCCCC2)OCCCC[C@@H](C)O3)cc1	n	16µM	x	n	x	n
Cc1nc2ccc(NS(=O)(=O)c3c(F)cccc3F)cc2s1	n	n	n	n	x	n
CCCc1nc(SCC(=O)N2CCC(Cc3ccccc3)CC2)c2c(=O)n(C)c(=O)n(C)c2n1	n	n	n	35µM	n	n
CCCNC(=O)c1oc2ccc3c(c2c1C)C(=O)CC(C)(C)O3	n	n	n	14µM	n	n
CCOc1ccc(CN(C(=O)c2cc(=O)c3cc(Cl)ccc3o2)C2CCS(=O)(=O)C2)cc1 (configuration not stated)	x	31.6µM	n	n	x	n
COc1ccc(-c2coc3c(C(=O)Nc4ccc(OC)nc4)cccc23)c(C)c1	n	n	x	35.5µM	x	n
O=C1N(Cc2ccccc2Cl)c2ccccc2C1(O)c1c[nH]c2ccccc12 (configuration not stated)	x	u	n	15.8µM	x	n
CCN(CC(=O)N1CCC(C(N)=O)CC1)S(=O)(=O)c1cc(Cl)ccc1Cl	n	n	n	n	x	n
Cc1c(NC(=O)CSc2ccc(Cl)cc2)cccc1-c1nc2ncccc2o1	n	n	n	14µM	n	n
COc1c(S(=O)(=O)N2CCN(C(=O)c3ccco3)CC2)ccc(Cl)c1Cl	n	n	n	13µM	n	n
OCCC#Cc1c(-c2ccsc2)sc2ccccc12	n	n	n	u	n	n
O=C(COC(=O)c1ccc2ncsc2c1)NCc1cccc(Cl)c1	n	n	n	28.2µM	n	n
O=C(Nc1ccc(Br)cc1)C1CCCC1	n	n	n	11µM	n	n
Cc1ccc(C)c(S(=O)(=O)N2C(=S)NC(=O)C2C(C)C)c1 (configuration not stated)	n	n	n	35µM	n	n
COc1ccc2cc(-c3cccc4[nH]cc(C)c34)ccc2c1	x	n	x	x	x	x
CCOCc1nnc(NC(=O)c2cc(Cl)ccc2OC)s1	n	n	n	13µM	n	n
Cc1cccc(C(=O)N2CCC(=O)N(C(COCc3cccc(Cl)c3)Cc3ccccc3)CC2)c1 (configuration not stated)	n	u	n	u	u	n
Cc1ccc(C(=O)Oc2cccc(NC(=O)c3ccccc3)c2)cc1C	n	x	n	n	10µM	u
